Measurements from PubChem BioAssay AID1347077 (National Center for Advancing Translational Sciences (NCATS), 2019).
Out of some 44,000 compounds screened, fewer than 10 were called active. The call rests on the fitted dose curve; in most records, active means well fitted activation curve with a large enough effect; inconclusive means small, poorly fitted or top-dose-only effect, or another doubt; inactive means no such curve, though single readings can be large or run the other way. These entries were drawn from the full list.

What follows are compounds tested against Beta-2 adrenergic receptor (Homo sapiens) (UniProt P07550) (assay: qHTS assay of beta-arrestin-biased ligands of beta2-adrenergic receptor: NCGC Sytravon Library Screen). Conditions: HTLA Tango cells, beta-arrestin recruitment, luciferase luminescence, 18 h; series mostly up to 46.1 µM; activation: at the top concentration.
Beta-2 adrenergic receptor (Homo sapiens), sequence (P07550 whole entry, looked up): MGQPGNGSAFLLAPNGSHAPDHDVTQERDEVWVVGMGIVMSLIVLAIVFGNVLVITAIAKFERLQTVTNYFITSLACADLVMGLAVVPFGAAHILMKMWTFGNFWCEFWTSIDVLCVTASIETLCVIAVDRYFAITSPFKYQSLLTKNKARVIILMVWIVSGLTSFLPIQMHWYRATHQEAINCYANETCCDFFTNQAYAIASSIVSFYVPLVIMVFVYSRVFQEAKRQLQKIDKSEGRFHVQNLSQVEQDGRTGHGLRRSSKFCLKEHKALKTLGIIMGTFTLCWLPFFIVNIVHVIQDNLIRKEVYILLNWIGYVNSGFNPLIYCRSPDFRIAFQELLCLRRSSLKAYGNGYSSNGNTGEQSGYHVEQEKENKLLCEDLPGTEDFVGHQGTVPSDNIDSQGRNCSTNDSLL
Text: The concept of biased agonism is an emerging concept of molecular pharmacology which proposes that seven transmembrane receptors (7TMRs) or G protein-coupled receptors (GPCRs), exist in multiple signaling conformations and complexes and that ligands (either agonists or antagonists) can induce signaling biased responses for distinct signal transduction cascades. […] Furthermore, accumulating evidence over the last decade has drawn attention to a novel function of beta-arrestins as signal transducers that scaffold various signaling molecules upon activation of 7TMRs. […] This beta-arrestin-biased signaling presumably leads to distinct physiological outcomes from those by G protein activation. Additionally, the active receptor conformations which prefer on this beta-arrestin signaling are likely different from those activating G protein signaling. […] The goal of this screening project will be to discover and optimize novel beta-arrestin-biased ligands for beta2-AR signaling. A luminescent cell-based assay for beta2-AR-mediated agonism, known as the Tango assay, has been validated in which ligand binding of a recombinant beta2-AR and subsequent recruitment of a recombinant beta-arrestin lead to the release of the transcriptional activator tTA, which upregulates transcription of a tTA-responsive luciferase gene. […] Compounds from the NCGC Sytravon Library collection were screened as a concentration-titration series that ranged from 46 microM to 0.6 nM. NIH Molecular Libraries Probe Production Network [MLPCN] NIH Chemical Genomics Center [NCGC] MLPCN Grant: Fast-track/HHSN271700800025C PI: Bryan Roth and Bob Lefkowitz
Tango cells were dispensed into white, solid, tissue-culture-treated 1536-well plates at 1500 cells/well in DMEM, containing 1% fetal bovine serum (FBS). Then, 23 nL of compounds or DMSO were delivered to each well using a pin tool. Plates were incubated at 37 degrees C, 5% CO2 for 18 hr. Then 2.5 uL luminescent substrate mix (in-house prepared: 150 mM Tris-Cl, pH 7.6, 3 mM MgCl2, 1% Triton X-100, 5 mM DTT, 0.5 mM CoA, 0.15 mM ATP, 0.44 mM D-luciferin, final concentrations) was added to each well. Plates were then incubated for 15 minutes at room temperature, and subsequently measured on a ViewLux plate reader for luminescent signal using a clear filter with a 10 second exposure and 2x binning. The %Activity was determined from the corrected luminescence values. […] Concentration-response curves were fitted to the signals arising from the resulting luminescence. The concentration-effect curves were then classified based on curve quality (r2), response magnitude and degree of measured activity, and compounds were subsequently categorized based on their curve class.
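Further: 0% = DMSO and full agonism = EC100 isoproterenol or metaproterenol.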

| Structure (SMILES) | activation |
| --- | --- |
| OCc1cnc(SCc2ccc(F)cc2)n1Cc1ccc(F)cc1 | -1.11% (inactive) |
| CCOc1cc2[nH]c(=O)n(Cc3ccc(C(=O)NCCN(CC)CC)cc3)c(=O)c2cc1OCC | -2.85% (inactive) |
| COc1ccc(Nc2ncc3c(n2)CCN(C(=O)OC(C)(C)C)C3)cc1 | -1.93% (inactive) |
| CCOC(=O)CNC(=O)c1cc2c(=O)n3cccc(C)c3nc2s1 | 0.42% (inactive) |
| COC(=O)c1ccc(NC(=O)CCc2c(C)nn(-c3ccc(N4CCCC4)nn3)c2C)cc1 | 0.407% (inactive) |
| CC(=O)N1CCCc2cc(S(=O)(=O)N3CCC(C(=O)NCc4ccc(C)cc4)CC3)ccc21 | -0.216% (inactive) |
| O=C1CC(c2ccc(F)cc2F)c2cc3c(cc2N1)OCO3 (stereo not drawn) | 0.79% (inactive) |
| COc1cccc(NC(=O)CSc2cc(=O)n(C)c3ccc(Cl)cc23)c1 | 0.89% (inactive) |
| CC(=O)c1cccc(NC(=O)c2nc(-c3ccccc3)n(-c3cccc(C)c3)n2)c1 | -1.39% (inactive) |
| O=C(Nc1ccc2nc(SCC(=O)N3CCCc4ccccc43)sc2c1)c1ccc(Cl)cc1 | -4.59% (inactive) |
| COc1ccc(NC(=O)c2cc3cc(C)ccc3n2C)cc1 | -4.51% (inactive) |
| CCc1ccc(NC(=O)CN2CCSc3ccc(S(=O)(=O)N4CCCC4)cc32)cc1 | 2.13% (inactive) |
| O=c1cc2nc(-c3ccccc3)nc(SCCOc3ccc(Cl)cc3)n2[nH]1 | -1.33% (inactive) |
| CCc1ccc(Sc2cc(C(=O)NCCCOC(C)C)c3ccccc3n2)cc1 | 5.47% (inactive) |
| Cn1c(=O)c2c(nc(NCCc3ccccc3)n2Cc2ccccc2Br)n(C)c1=O | 0.853% (inactive) |
| O=C(CSc1ncc(S(=O)(=O)c2ccc(Br)cc2)c(=O)[nH]1)Nc1ccc2c(c1)OCCO2 | -1.59% (inactive) |
| CCN1CCN(c2cc(C)c3cc(NC(=O)c4cc(Cl)ccc4OC)ccc3n2)CC1 | -0.147% (inactive) |
| Cc1cccc(-n2c(=O)c3c(c4cc(C)ccc4n3C)n(CC(=O)Nc3ccccc3Cl)c2=O)c1 | 0.368% (inactive) |
| CCc1ccccc1NC(=O)CSc1nc(C)c(C(=O)Nc2ccccc2)c(-c2ccc(Cl)cc2)c1C#N | -0.211% (inactive) |
| O=C(NCc1ccccc1Cl)C1=Cc2cc(Br)ccc2OC1 | -0.0504% (inactive) |
| COC(=O)C1=C(c2ccccc2)c2ccccc2S(=O)(=O)N1CC(=O)Nc1ccccc1C(F)(F)F | -2.12% (inactive) |
| Cc1ccc2cccc(NC(=O)c3cccc4ccccc34)c2n1 | 0.459% (inactive) |
| CC(C)OCCCn1c(SCC(=O)c2ccccc2)nc2c(sc3ccccc32)c1=O | -3.59% (inactive) |
| CCC(C)Nc1oc(-c2ccc(COc3ccc(Cl)cc3)o2)nc1C#N (stereo not drawn) | -4.1% (inactive) |

| Structure (SMILES) | activation |
| --- | --- |
| Cc1ccc(NC(=O)c2nc(S(=O)(=O)Cc3cccc(C)c3)ncc2Cl)cc1 | -1.39% (inactive) |
| COc1ccc(C2C(=O)N(C3CCCCCC3)CC(=O)N2CCc2ccc(Cl)cc2)cc1OC (stereo not drawn) | -0.695% (inactive) |
| CCOC(=O)c1cnc2c(C)cc(Cl)cc2c1NCCc1ccc(OC)c(OC)c1 | -2.28% (inactive) |
| Cc1cccc(CC(=O)Nc2cccc(-c3cn4cccnc4n3)c2)c1 | 0.528% (inactive) |
| Cc1cc(C)cc(NC(c2nnc(-c3cccc(F)c3)o2)c2ccc(F)cc2Cl)c1 (stereo not drawn) | -2.14% (inactive) |
| Cn1nnnc1SCCCNCc1cccc(OCc2ccc(Cl)cc2)c1 | -4.7% (inactive) |
| COCCn1c(CCC(=O)Nc2cc(C)ccc2C)nc2cccnc21 | -2.56% (inactive) |
| O=C(CSc1oc(-c2ccccc2)nc1S(=O)(=O)c1ccc(Br)cc1)NC1CCCCC1 | 0.602% (inactive) |
| COc1ccccc1CNC(=O)CCCCn1c(=O)c2ccccc2n(CC(=O)Nc2cc(Cl)ccc2C)c1=O | -1.9% (inactive) |
| COc1cccc(CNC(=O)Cc2csc3nc(-c4ccccc4)cn23)c1 | -0.157% (inactive) |
| Cn1c(COc2ccccc2C(C)(C)C)nc2ccccc21 | 0.351% (inactive) |
| Cc1ccc(CNC(=O)CSc2c(C)cnc3c2c(=O)n(C)c(=O)n3C)cc1 | -3.91% (inactive) |
| Cc1ccc(CN2CCC(CNC(=O)c3cnn(-c4ccc(C)cc4)c3C3CCN(C(=O)OC(C)(C)C)CC3)CC2)cc1 | -0.676% (inactive) |
| CSc1nc(=O)c2c(n1C)NC(=O)CC2c1ccccc1OC(C)C (stereo not drawn) | -3.09% (inactive) |
| COc1ccc(-c2c(C)c3ccc(O)c(CN4CCCC4)c3oc2=O)cc1OC | 4.22% (inactive) |
| COc1ccccc1NC(=O)c1oc2ccccc2c1NC(=O)COc1ccccc1OC | 1.24% (inactive) |
| CC(=O)N1CCc2cc(S(=O)(=O)NC(Cc3ccccc3)C(=O)NCc3ccc(C)cc3)ccc21 (stereo not drawn) | 0.236% (inactive) |
| O=C1Cc2cc(S(=O)(=O)Nc3ccc(OC(F)(F)F)cc3)cc3c2N1CCC3 | -0.19% (inactive) |
| CC1CCCN(c2nc3c(S(=O)(=O)c4ccc(C(C)C)cc4)nnn3c3ccsc23)C1 (stereo not drawn) | 0.103% (inactive) |
| Cc1ccc(CSc2nc3ccsc3c(=O)n2CCC(C)C)cc1 | -2.67% (inactive) |
| CCOc1ccccc1CNC(=O)C1CCCN(S(=O)(=O)c2ccc3c(ccn3C)c2)C1 (stereo not drawn) | 1.37% (inactive) |
| Cc1ccc2c(=O)cc(C(=O)Nc3sc4c(c3C(=O)NCc3cccnc3)CCCC4)oc2c1 | -0.248% (inactive) |
| COc1ccc(C(=O)Nc2ccc3nc(N4CCCCC4)cc(C)c3c2)cc1OC | 0.327% (inactive) |
| COC(=O)CC1Oc2ccccc2-n2cc(-c3ccccc3)nc21 (stereo not drawn) | 0.516% (inactive) |
